According to the supplement of paper PMC10849652:
The full data set covers some 7,900 targets. This sample favours those with a hit. About 0.6% of all pairs of compound and target were hits.

The targets below were run with CCN(CCCOc1ccc2c(Nc3cc(CC(=O)Nc4cccc(F)c4)[nH]n3)ncnc2c1)CCOP(=O)(O)O [barasertib] (assay: log2 fold change, soluble protein after heating vs DMSO (PISA); higher = thermal stabilisation; K562 cells, 10 uM, 30 min; active = over 0.2 and 3.5 SD of the protein, either way, in both replicates (recomputed)).
How it was run: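 K562 cells at 2×10^6 cells/mL were exposed to 10 μM compound for 30 min, then aliquots were heated for 3 min across 48°C-58°C, pooled, and extracted in PBS containing 0.5% NP-40 at 4°C. The supernatant after 21,000xg for 90 min was taken as soluble protein and measured by TMTpro 16plex LC-MS/MS with channel sums equalised. Thermal stability is reported relative to control samples, with values from duplicates. Fold changes are given on a log2 scale.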

Chain of UniProt Q8NBF2 (Q8NBF2 whole entry, looked up): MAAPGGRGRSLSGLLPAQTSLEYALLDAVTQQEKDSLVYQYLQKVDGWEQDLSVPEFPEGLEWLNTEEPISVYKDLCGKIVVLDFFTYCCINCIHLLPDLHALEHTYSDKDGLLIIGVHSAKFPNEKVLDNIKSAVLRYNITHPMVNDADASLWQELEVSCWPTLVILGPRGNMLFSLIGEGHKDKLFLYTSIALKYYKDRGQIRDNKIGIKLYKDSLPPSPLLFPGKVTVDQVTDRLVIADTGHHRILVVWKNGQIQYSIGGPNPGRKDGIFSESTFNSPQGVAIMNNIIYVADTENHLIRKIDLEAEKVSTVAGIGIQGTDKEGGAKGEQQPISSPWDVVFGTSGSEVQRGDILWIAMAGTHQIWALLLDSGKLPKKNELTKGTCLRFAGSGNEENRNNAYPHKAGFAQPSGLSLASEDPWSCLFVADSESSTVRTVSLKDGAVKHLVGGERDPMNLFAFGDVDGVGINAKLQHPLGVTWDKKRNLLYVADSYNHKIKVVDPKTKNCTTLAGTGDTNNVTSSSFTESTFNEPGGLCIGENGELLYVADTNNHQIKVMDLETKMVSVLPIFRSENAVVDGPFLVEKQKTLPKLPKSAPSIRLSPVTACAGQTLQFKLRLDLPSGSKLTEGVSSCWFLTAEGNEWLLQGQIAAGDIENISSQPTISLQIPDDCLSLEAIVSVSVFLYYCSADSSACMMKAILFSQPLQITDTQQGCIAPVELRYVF
Chain of UniProt Q9BZF1 (Q9BZF1 whole entry, looked up): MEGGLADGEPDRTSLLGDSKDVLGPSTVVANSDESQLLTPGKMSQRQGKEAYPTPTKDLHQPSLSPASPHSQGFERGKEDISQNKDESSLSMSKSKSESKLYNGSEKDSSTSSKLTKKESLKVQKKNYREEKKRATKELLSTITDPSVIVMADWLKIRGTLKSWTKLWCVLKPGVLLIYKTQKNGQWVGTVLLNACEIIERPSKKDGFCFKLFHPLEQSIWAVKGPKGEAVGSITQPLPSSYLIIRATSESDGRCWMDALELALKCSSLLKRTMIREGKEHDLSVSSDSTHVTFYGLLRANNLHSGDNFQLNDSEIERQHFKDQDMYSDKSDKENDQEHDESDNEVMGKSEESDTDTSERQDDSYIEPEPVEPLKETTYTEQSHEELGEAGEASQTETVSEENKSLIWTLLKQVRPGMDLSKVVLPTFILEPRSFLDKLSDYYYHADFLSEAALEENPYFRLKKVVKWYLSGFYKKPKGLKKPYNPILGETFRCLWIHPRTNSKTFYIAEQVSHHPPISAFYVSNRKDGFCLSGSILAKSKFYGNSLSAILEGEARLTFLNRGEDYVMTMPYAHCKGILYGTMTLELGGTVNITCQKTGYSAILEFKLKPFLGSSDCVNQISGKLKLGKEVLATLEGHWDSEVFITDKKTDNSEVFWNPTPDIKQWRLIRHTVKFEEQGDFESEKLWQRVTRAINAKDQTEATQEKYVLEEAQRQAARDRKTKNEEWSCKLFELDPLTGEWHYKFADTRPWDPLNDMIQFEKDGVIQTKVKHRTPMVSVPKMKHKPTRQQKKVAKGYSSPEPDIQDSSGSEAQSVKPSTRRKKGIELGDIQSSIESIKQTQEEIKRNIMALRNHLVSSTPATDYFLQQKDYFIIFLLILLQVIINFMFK
Chain of UniProt Q9ULX3 (Q9ULX3 whole entry, looked up): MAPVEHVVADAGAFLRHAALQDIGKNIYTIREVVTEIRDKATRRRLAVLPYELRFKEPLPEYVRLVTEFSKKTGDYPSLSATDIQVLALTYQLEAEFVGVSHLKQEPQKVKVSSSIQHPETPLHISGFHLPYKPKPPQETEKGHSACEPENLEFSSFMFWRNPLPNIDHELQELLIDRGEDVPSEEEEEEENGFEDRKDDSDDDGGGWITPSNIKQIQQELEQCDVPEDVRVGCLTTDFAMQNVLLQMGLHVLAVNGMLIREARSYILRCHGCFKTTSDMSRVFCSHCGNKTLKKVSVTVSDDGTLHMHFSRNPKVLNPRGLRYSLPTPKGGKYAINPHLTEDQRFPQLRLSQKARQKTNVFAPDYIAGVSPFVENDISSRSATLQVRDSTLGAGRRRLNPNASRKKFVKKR
Chain of UniProt Q16795 (Q16795 whole entry, looked up): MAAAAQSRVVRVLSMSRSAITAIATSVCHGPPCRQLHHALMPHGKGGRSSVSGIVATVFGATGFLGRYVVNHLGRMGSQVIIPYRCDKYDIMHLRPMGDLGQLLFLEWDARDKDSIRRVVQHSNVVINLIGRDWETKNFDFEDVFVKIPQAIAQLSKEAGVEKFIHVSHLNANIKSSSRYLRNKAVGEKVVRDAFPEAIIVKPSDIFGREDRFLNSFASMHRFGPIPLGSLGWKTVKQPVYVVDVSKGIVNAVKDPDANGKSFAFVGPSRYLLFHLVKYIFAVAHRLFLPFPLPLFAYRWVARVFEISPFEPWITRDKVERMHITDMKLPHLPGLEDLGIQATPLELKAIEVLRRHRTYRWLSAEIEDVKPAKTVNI
Chain of UniProt P84157 (P84157 whole entry, looked up): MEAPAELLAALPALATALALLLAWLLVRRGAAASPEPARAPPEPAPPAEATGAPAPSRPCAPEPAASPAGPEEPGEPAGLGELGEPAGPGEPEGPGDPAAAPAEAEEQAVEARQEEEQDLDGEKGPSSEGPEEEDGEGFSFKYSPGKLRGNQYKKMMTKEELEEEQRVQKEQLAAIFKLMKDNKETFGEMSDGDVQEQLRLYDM
Chain of UniProt Q8N4C8 (Q8N4C8 whole entry, looked up): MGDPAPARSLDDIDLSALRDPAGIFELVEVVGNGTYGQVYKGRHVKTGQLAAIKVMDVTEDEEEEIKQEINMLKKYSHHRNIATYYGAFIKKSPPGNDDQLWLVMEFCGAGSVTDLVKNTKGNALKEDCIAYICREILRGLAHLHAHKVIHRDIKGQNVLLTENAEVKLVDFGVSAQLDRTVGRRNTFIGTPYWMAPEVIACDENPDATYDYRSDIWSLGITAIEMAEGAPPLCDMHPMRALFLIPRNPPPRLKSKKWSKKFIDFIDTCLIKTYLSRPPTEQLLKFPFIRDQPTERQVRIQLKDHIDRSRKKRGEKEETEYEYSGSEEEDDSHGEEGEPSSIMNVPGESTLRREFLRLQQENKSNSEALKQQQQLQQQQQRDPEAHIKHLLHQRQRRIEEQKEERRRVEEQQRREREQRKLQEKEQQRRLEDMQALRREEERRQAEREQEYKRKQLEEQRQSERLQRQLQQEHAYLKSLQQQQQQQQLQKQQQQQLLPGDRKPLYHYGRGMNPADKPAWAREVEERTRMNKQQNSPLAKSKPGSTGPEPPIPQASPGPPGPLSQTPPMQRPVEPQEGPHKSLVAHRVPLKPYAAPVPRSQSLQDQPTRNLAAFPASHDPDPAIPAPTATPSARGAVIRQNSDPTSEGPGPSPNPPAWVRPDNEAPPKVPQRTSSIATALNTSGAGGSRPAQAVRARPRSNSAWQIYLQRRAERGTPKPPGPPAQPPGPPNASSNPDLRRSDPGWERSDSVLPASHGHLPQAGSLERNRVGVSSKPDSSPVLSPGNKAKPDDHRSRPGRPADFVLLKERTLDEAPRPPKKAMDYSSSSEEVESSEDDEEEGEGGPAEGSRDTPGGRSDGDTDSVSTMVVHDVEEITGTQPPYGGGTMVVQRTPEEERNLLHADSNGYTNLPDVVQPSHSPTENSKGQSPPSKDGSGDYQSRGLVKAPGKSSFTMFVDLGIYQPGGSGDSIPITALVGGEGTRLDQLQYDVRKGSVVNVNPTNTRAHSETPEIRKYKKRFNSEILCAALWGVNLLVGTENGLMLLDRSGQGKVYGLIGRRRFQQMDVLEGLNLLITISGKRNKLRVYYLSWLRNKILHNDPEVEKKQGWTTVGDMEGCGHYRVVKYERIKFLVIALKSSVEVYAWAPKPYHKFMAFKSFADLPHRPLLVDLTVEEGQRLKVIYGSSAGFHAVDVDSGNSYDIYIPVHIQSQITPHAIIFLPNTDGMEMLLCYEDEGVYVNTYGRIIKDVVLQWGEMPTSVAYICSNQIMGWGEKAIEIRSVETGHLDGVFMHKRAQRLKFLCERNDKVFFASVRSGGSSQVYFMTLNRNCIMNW
Chain of UniProt Q9UI09 (Q9UI09 whole entry, looked up): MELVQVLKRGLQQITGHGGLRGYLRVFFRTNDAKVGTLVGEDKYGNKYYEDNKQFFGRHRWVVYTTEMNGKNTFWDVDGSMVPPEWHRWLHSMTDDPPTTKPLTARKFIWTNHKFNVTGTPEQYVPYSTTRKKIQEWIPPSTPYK
Chain of UniProt Q9BV86 (Q9BV86 whole entry, looked up): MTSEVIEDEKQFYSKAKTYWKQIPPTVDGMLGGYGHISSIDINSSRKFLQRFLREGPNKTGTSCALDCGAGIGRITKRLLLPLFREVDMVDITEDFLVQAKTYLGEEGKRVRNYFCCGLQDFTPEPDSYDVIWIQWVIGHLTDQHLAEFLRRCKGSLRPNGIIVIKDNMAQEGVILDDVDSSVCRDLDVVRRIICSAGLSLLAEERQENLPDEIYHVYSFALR
Chain of UniProt O00217 (O00217 whole entry, looked up): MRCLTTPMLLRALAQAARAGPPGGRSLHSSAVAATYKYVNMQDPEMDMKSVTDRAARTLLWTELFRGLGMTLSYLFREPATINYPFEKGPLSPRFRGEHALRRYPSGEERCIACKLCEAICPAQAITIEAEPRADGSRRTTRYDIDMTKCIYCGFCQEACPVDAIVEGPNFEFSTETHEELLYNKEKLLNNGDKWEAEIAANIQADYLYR
Chain of UniProt Q99747 (Q99747 whole entry, looked up): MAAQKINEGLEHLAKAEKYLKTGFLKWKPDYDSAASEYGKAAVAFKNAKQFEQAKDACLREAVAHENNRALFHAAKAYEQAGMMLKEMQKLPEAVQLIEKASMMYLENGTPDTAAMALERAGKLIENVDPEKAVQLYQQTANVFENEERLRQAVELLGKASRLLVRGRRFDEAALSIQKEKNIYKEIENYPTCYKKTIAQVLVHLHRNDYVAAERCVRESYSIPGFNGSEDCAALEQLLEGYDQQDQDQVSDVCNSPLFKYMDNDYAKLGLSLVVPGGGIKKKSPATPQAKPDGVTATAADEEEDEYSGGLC
Chain of UniProt P56556 (P56556 whole entry, looked up): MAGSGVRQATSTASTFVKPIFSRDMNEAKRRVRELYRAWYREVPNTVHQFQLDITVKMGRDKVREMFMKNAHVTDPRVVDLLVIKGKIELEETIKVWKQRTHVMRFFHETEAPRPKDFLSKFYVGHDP

log2 fold change, inactive:
NDUFA6 (UniProt P56556) 0.035, MORF4L2 (UniProt Q15014) -0.03, NOL7 (UniProt Q9UMY1) -0.092, NELFA (UniProt Q9H3P2) 0.212, NHLRC2 (UniProt Q8NBF2) -0.004, MRPS25 (UniProt P82663) -0.02, MINK1 (UniProt Q8N4C8) -0.016, OSBPL8 (UniProt Q9BZF1) 0.094, NDUFA9 (UniProt Q16795) 0.026, NTMT1 (UniProt Q9BV86) 0.019, NFATC3 (UniProt Q12968) 0.019, NAA11 (UniProt Q9BSU3) -0.027, NUDT1 (UniProt P36639) -0.03, MRPS18B (UniProt Q9Y676) -0.017, NOP56 (UniProt O00567) -0.076, MRPS15 (UniProt P82914) 0.004, MXRA7 (UniProt P84157) 0.048, NPC1 (UniProt O15118) 0.02, NUCKS1 (UniProt Q9H1E3) 0.008, NCAPG (UniProt Q9BPX3) 0.064, NDUFB7 (UniProt P17568) -0.012, NACC1 (UniProt Q96RE7) 0.115, NDUFS8 (UniProt O00217) -0.004, NCL (UniProt P19338) -0.101, NOB1 (UniProt Q9ULX3) 0.041, NDUFA12 (UniProt Q9UI09) 0.056, NBN (UniProt O60934) 0.022, NIBAN1 (UniProt Q9BZQ8) 0.063, OXSR1 (UniProt O95747) 0.035, NFYC (UniProt Q13952) 0.028, NAPG (UniProt Q99747) 0.107, NUP210 (UniProt Q8TEM1) 0.029, MRPS24 (UniProt Q96EL2) -0.024, NMT1 (UniProt P30419) -0.015, NUP205 (UniProt Q92621) 0.044, MRPL46 (UniProt Q9H2W6) -0.008, MON1B (UniProt Q7L1V2) 0.005, NFX1 (UniProt Q12986) -0.125, MRPS16 (UniProt Q9Y3D3) -0.084
